This is part of a sample that, as a whole, favours compounds with a hit. Of some 83,000 tested, about 20% had one in any assay.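 Percent growth is the endpoint: 0 to 100 indicates growth inhibition (40 means 60% inhibition), 0 means no net growth, and negative values indicate cell death.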 A number with no mark means an inactive call. Activity calls are given as the source filed them. How the source made its calls: active means growth percent below 10; inactive means the rest.
Assays:
Assay in all cases: NCI-60 one-dose screen, 48 h (100 = growth as untreated, 0 = no growth, -100 = all killed)
Conditions in all cases: 10 µM unless noted
HT29 colon = test system: HT29 colon
SNB-75 CNS = test system: SNB-75 CNS
SNB-19 CNS = test system: SNB-19 CNS
U251 CNS = test system: U251 CNS
SK-MEL-5 melanoma = test system: SK-MEL-5 melanoma
UACC-62 melanoma = test system: UACC-62 melanoma
LOX IMVI melanoma = test system: LOX IMVI melanoma
SK-MEL-28 melanoma = test system: SK-MEL-28 melanoma
EKVX NSCLC = test system: EKVX NSCLC
SN12C renal = test system: SN12C renal
UO-31 renal = test system: UO-31 renal
TK-10 renal = test system: TK-10 renal
CAKI-1 renal = test system: CAKI-1 renal
A498 renal = test system: A498 renal
CCRF-CEM leukemia = test system: CCRF-CEM leukemia
MOLT-4 leukemia = test system: MOLT-4 leukemia
ACHN renal = test system: ACHN renal
SR leukemia = test system: SR leukemia
PC-3 prostate = test system: PC-3 prostate
SK-MEL-2 melanoma = test system: SK-MEL-2 melanoma

SMILES | growth (HT29 colon) | growth (SNB-75 CNS) | growth (SNB-19 CNS) | growth (U251 CNS) | growth (SK-MEL-5 melanoma) [%] | growth (UACC-62 melanoma) | growth (LOX IMVI melanoma) | growth (SK-MEL-28 melanoma) | growth (EKVX NSCLC) | growth (SN12C renal) | growth (UO-31 renal) | growth (TK-10 renal) | growth (CAKI-1 renal) | growth (A498 renal) | growth (CCRF-CEM leukemia) | growth (MOLT-4 leukemia) | growth (ACHN renal) | growth (SR leukemia) | growth (PC-3 prostate) [%] | growth (SK-MEL-2 melanoma)
Cc1nn(-c2ccccc2)c2c1oc(=O)c1cc(Cl)ccc12 | 101% | 83.7% | 99.2% | 105% | 110 | 92.3% | 105% | 140% | 93.2% | 101% | 102% | 111% | 84.9% | 90.9% | 98.1% | 134% | – | – | – | –
O=c1cc(-c2cccnc2)oc2c1ccc1ccccc12 | 59% | 54.4% | 64.7% | 48.8% | 63.3 | 70.3% | 75.5% | 69.3% | 86.3% | 80.3% | 60.5% | 114% | 72.9% | 61.6% | 88.1% | – | 69.6% | 39.3% | – | –
CC(C)C(=O)Cc1cnccn1 | 108% | 102% | 102% | – | 109 | 98.1% | 97% | 116% | 99.4% | 98.6% | 90.8% | 104% | 83.4% | 101% | 115% | 123% | 108% | 114% | 102 | 109%
N#Cc1c2ccccc2c2n1-c1ccccc1OC(c1ccccc1)C2=O (stereo not given) | 23.1% | 24.2% | 23.5% | 17.9% | 10.6 | – | 9.92% (active) | 93.8% | – | 15.4% | 11.2% | – | 30.6% | 30.6% | 6.32% (active) | 56.4% | 29% | -7.43% (active) | – | 59.9%
O=C(NCCc1ccccc1)C1CCC(=O)N1Cc1ccc(Br)cc1 (stereo not given) | 85.6% | 100% | 96.7% | 96.7% | 101 | 95.4% | 97.8% | 99.7% | 103% | 104% | 92.6% | 99.7% | 100% | 88.3% | – | 94% | 107% | 102% | – | –
Cc1ccccc1NC(=O)c1cc2ccccc2cc1O | 111% | 76.8% | 61.9% | 25.9% | 17.8 | 14.2% | – | 38.6% | 43.8% | 30.2% | -8.7% (active) | 60.1% | 41.4% | 43% | – | 14.2% | 34% | – | – | 33%
O=Nc1ccc(O)c(=O)cc1 | 4.07% (active) | 63.3% | 102% | 14.6% | – | 34.9% | -4.94% (active) | 55.9% | 72.5% | 14.3% | -36% (active) | 14.6% | – | 145% | – | 14% | – | 2.22% (active) | – | –
C[n+]1c2ccccc2c(NC2CCNCC2)c2[nH]c3ccccc3c21 | 2.95% (active) | 7.49% (active) | -12.4% (active) | 1.08% (active) | – | -73.3% (active) | 13.2% | 10.6% | 10.3% | -17.5% (active) | 67.3% | 29.5% | 88.8% | 51.7% | -10.9% (active) | -12.8% (active) | 71.1% | -24.4% (active) | – | -46.4% (active)
ClC1C2CC(c3ccccc32)C1Cl (stereo not given) | 100% | 102% | 104% | 106% | 113 | 101% | – | 108% | 123% | 102% | 108% | 108% | 118% | 92.4% | 96.8% | 101% | 104% | 106% | – | 104%
COc1cc2c(c(OC)c1OC)CCc1cnoc1-2 | 99.4% | 71.7% | 97% | 98.7% | 100 | 98.9% | 92.1% | – | 112% | 106% | 94.5% | 111% | 105% | 100% | 111% | 127% | 95.1% | 166% | – | 119%
N#Cc1ccc(NC(=O)Nc2ccc(Oc3ccc(NC(=O)Nc4ccc(C#N)cc4)cc3)cc2)cc1 | 37.4% | 70.1% | 30.7% | 27.7% | – | 11.2% | 35.4% | 51% | 34.1% | 39% | -25.7% (active) | 37.9% | 33% | 41.1% | -13.7% (active) | -58% (active) | 23.1% | 3.43% (active) | – | -19.6% (active)
CCC1(c2ccccc2)Oc2ccccc2-n2c(C#N)c3ccccc3c2C1=O (stereo not given) | 96.8% | 95.9% | 106% | 96.7% | 100 | – | 103% | – | – | 95.6% | 86.6% | – | 100% | 97% | 95.6% | – | 96.5% | 89.2% | – | 103%
O=[N+]([O-])c1ccc(Oc2cccc(C(F)(F)F)c2)c([N+](=O)[O-])c1 | -4.93% (active) | 92.2% | 74.5% | 18.3% | – | 34.1% | 8.07% (active) | 104% | 111% | 28.2% | 28.6% | 11.2% | – | 97.8% | – | 17.1% | 42% | 5.65% (active) | – | 11.7%
Oc1[nH]c2ccc(Cl)cc2c1/C=c1/ccc2c(c1)N=C(c1ccc(C(F)(F)F)cc1)N=2 | 42.2% | 15.8% | 77% | 49.8% | 63.4 | 61.6% | 34.2% | 45.8% | 87.4% | 88.3% | 62.2% | 88.4% | – | 95.4% | 15.5% | 21.3% | – | 25.9% | – | –
O=C(Nc1ccc(Nc2ccncc2)cc1)c1ccc(Nc2ccnc3ccc([N+](=O)[O-])cc23)cc1[N+](=O)[O-] | 103% | 85.8% | 29.6% | -46.1% (active) | 103 | 91.1% | 21.1% | – | 50% | 68% | 52.8% | – | 89.3% | 120% | – | 109% | 65.9% | – | – | –
NC(=Nc1ccccc1)SCCCCSC(N)=Nc1ccccc1 | 94.8% | 68% | 99.3% | 72.4% | 93.7 | 66.5% | – | 96.7% | 80.4% | 87% | 31% | 97.3% | 74.2% | 82.3% | – | 70.3% | 75.4% | – | – | 98.5%
Cc1ccc(C=C2C(Cl)=C(Cl)C(Cl)=C2Cl)cc1 | 8.19% (active) | -11.6% (active) | -78.3% (active) | -86.3% (active) | – | -73.6% (active) | -88.7% (active) | -87.8% (active) | -10.6% (active) | -43.4% (active) | -88% (active) | -44.6% (active) | -35.1% (active) | -88.8% (active) | -45.2% (active) | 18.3% | -54.8% (active) | 19% | – | –
NC(=O)N/N=C/c1ccc(Br)o1 | 102% | 105% | 111% | 106% | 101 | 104% | 94.2% | – | 101% | – | 86.1% | 101% | 98.4% | 97.5% | – | 97.9% | 106% | 97.6% | – | 99.6%
O=C(C(Br)Br)C(Br)C(Br)c1ccccc1 (stereo not given) | -5.3% (active) | 115% | 112% | – | 99.3 | 95.2% | 53.3% | 106% | 117% | 93.7% | 17.8% | 27.7% | 72.7% | 101% | 14.8% | 27.7% | 6.67% (active) | 19.3% | 101 | 117%
